TDP1 cell noCPT = qHTS for Inhibitors of human tyrosyl-DNA phosphodiesterase 1 (TDP1): qHTS in cells in absence of CPT | actives 15% (n = 420,000) | DT40 Tdp1-/- hTDP1 cells, no CPT, ATP luminescence, 48 h | Potency, µM (top dose mostly 46.2 µM), without a hit: at the highest dose activity change, negative = growth inhibition, actives largely listed as inhibitors; note: potency is the fitted concentration of half-maximal effect; % is set by controls: 0 for no effect and ±100 for the full control effect; nearly all actives have a fitted effect of over 55% in size
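Camptothecin absent (DMSO only). Human TDP1-complemented DT40 knockout cells, 400 cells/well, 37 °C for minimum 48 hr; ATP measured via CellTiter-Glo, 30 min dark incubation, luminescence.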
TDP1 block = qHTS Assay for Inhibitors of Tyrosyl-DNA Phosphodiesterase (TDP1); Potency, µM (top dose mostly 130 µM), for inactives: at the highest dose activity change, negative = inhibition, actives largely listed as inhibitors; recombinant TDP1, AlphaScreen DNA substrate cleavage; actives 0.28% (n = 350,000); note: potency is the fitted concentration of half-maximal effect; % is set by controls: 0 for no effect and ±100 for the full control effect; nearly all actives have a fitted effect of over 40% in size
Target sequence (Q9NUW8 whole entry, looked up): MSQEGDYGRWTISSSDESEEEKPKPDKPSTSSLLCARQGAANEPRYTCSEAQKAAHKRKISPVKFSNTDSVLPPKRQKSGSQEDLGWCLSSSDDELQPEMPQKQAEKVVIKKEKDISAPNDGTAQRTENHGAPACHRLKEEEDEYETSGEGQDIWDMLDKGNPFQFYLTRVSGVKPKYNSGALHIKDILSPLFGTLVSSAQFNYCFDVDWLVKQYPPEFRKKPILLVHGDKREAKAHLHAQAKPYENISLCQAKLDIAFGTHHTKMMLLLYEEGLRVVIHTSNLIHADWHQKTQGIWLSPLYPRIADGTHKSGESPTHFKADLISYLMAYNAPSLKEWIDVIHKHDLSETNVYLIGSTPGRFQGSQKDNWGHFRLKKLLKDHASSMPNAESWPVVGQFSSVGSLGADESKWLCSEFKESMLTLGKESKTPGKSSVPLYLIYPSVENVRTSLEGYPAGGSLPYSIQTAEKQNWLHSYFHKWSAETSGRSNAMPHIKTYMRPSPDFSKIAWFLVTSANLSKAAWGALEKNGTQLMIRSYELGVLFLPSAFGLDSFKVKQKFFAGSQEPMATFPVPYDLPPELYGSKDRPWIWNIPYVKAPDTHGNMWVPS
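Recombinant E. coli-expressed Tdp1 (1 nM) preincubated with compound 15 min at RT, then 5'-biotin/3'-phosphotyrosine-FITC DNA substrate (15 nM) added for 5 min. AlphaScreen beads (10 ug/ml) added, 10 min RT; tyrosine-FITC cleavage read as signal loss.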
DT40 TDP1 CPT = qHTS for Inhibitors of human tyrosyl-DNA phosphodiesterase 1 (TDP1): qHTS in cells in presence of CPT. Potency, µM (top dose mostly 46.2 µM), for inactives: at the top dose activity change, negative = growth inhibition, most hits filed as inhibitors. AID 686979, 2013. actives 12% (n = 420,000). chicken DT40 Tdp1-/-;hTDP1 cells + 20 nM CPT, ATP luminescence, 48 h; note: potency is the fitted concentration of half-maximal effect; % is set by controls: 0 for no effect and ±100 for the full control effect; nearly all actives have a fitted effect of over 55% in size
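Chicken DT40 Tdp1-/- cells stably complemented with human TDP1 were seeded at 400 cells/well in medium containing 20 nM camptothecin, exposed to pin-transferred compounds, and grown at 37 °C for at least 48 hr. Viability was read as ATP luminescence.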
HepG2 tox = qHTS for Inhibitors of TGF-b: Cytotox Counterscreen. actives 0.76% (n = 410,000). HepG2 CAGA-GFP viability, ATP luminescence, 18 h. Potency, µM (titrated, usually from 46.1 µM), without a hit: top-dose activity change, negative = cytotoxicity, actives largely listed as cytotoxic; note: potency is the fitted concentration of half-maximal effect
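HepG2 CAGA-GFP cells (1000/well, DMEM with 1% FBS) received compound, then TGF-beta at 500 pg/mL final, and were incubated 18 hours at 37 degrees C. Viability was read by CellTiter-Glo luminescence. Media-only wells were set as complete cell-killing and DMSO as no toxicity.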
TGFb inhibitor = qHTS for Inhibitors of TGF-b; HepG2 CAGA-GFP TGF-b/SMAD3 reporter, GFP fluorescence, 18 h; TGF-beta stimulated, 500 pg/mL final; Potency, µM (series often up to 46.1 µM), for inactives: top-dose activity, negative = inhibition, usual class: inhibitors; actives 1.2% (n = 410,000); note: potency is the fitted concentration of half-maximal effect; % is set by controls: 0 for no effect and ±100 for the full control effect; nearly all actives have a fitted effect of over 65% in size
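TGF-beta reporter screen: HEPG2 CAGA-GFP, 1% FBS, 500 pg/mL TGF-beta final, 18 h; per-cell GFP summed per well; curves fitted and categorized by class.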
IL-1B inflam inh = qHTS for Inhibitors of Inflammasome Signaling: IL-1-beta AlphaLISA Primary Screen; THP-1 LPS/ATP IL-1B secretion, AlphaLISA, 16 h; stronger effect = lower value; activity change, % at 57.5 µM; actives 4.7% (n = 360,000); AID 743279, 2014; in the data active = activity change below about -50%; inconclusive = mostly about -30% to -49%; note: % is set by controls: 0 for no effect and ±100 for the full control effect
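Secreted IL-1B measured by AlphaLISA bead assay after 16 h compound exposure of THP-1 cells; compounds (final up to 57.5 uM) added 1 h before LPS (250 ng/mL) and ATP (1.25 mM) stimulation; lower signal means less secretion.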
Starred values were filed as active, the others as inactive; ? = inconclusive; nt = no result given; [ ] = remark or other dose. Hits are enriched below; roughly 18% of the tested compounds scored in any of these assays. Unless noted, calls come from the whole dose curve; as a rule, active = well fitted curve in the direction sought with a large enough effect; inconclusive = small, poorly fitted or top-dose-only effect, or another doubt; inactive = no such curve, though single readings can be large; an effect the other way counts as inactive or inconclusive.

SMILES | TDP1 cell noCPT | TDP1 block | DT40 TDP1 CPT | HepG2 tox | TGFb inhibitor | IL-1B inflam inh
CCOC(=O)c1cnc2c(OC)cccc2c1N1CC(C)CC(C)C1 (stereo not given) | 7.3µM* | nt | 12µM* | -54% | ? | 45
COCCNC(=O)C1(C)CCCN(C(=O)c2cccc(C(F)(F)F)c2)C1 (stereo not given) | -17% | nt | -18% | 5% | 21% | 21
Cn1c(=O)c2c(nc(CN3CCN(c4ccccc4)CC3)n2Cc2ccccc2Cl)n(C)c1=O | 15µM* | 4% | ? | -2% | 9% | 24
CC1CC(C)CN(CCCNC(=O)c2ccc3c(c2)N(Cc2ccccc2)C(=O)c2ccccc2S3=O)C1 (stereo not given) | ? | 17% | ? | -94% | ? | ?
CC(C)c1cc(C(C)C)c(S(=O)(=O)N2CCNCC2)c(C(C)C)c1 | ? | nt | ? | -138% | ? | -81*
COc1cc(C2C(=O)N(C3CCC(C)CC3)CC(=O)N2CCc2ccc(Cl)cc2)ccc1OC(C)C (stereo not given) | -1% | 5% | -16% | -3% | ? | nt
CC(C)(C)CN1CCN(CC#Cc2ccccc2)CC1CCO (stereo not given) | 10µM* | 3% | ? | -18% | -1% | 13
O=C(NCC(c1ccco1)N1CCc2ccccc2C1)c1cccc(F)c1 (stereo not given) | -19% | nt | -12% | 1% | -14% | 3
CC1(C(=O)NCCc2ccccc2)Cc2c(-c3ccccc3)ccnc2O1 (stereo not given) | ? | nt | 21µM* | -13% | 24% | -59*
CC(C)C(=O)NC(c1ccccc1Cl)c1c(O)ccc2ccccc12 (stereo not given) | -27% | 3% | ? | -19% | -15% | ?
Cc1ccc([C@H]2C[C@@H](n3cc(C4CC4)nn3)[C@H](O)CN2C(=O)c2cccs2)cc1 | -17% | nt | 0% | -4% | 5% | 4
O=C(Nc1nnc(-c2ccc(F)cc2)o1)c1cccc([N+](=O)[O-])c1 | 3.3µM* | 4% | 3.7µM* | 0% | -2% | 95
Cc1ccc(NC(=O)/C(C#N)=C/c2cc(C)n(-c3ccc(Br)cc3)c2C)cc1C | 5.8µM* | 7%[12.3 µM] | 4.6µM* | -104% | ? | nt
CCOC(=O)C1=CCC(c2ccc(N(CC)CC)cc2)N(S(=O)(=O)c2ccc(C)cc2)C1c1ccc([N+](=O)[O-])cc1 (stereo not given) | 6.5µM* | nt | 7.3µM* | nt | nt | 23
CCOC(=O)c1ccc(NC(=O)C(=O)NCC2(c3ccc(OC)cc3)CCOCC2)cc1 | 15µM* | nt | ? | -50% | -14% | -24
CCOc1cc2c(C#N)c(N3CCCCC3)nc(N)c2c(N)n1 | ? | 4% | ? | -42% | -20% | 0
Cc1cn([C@H]2C[C@@H](N=[N+]=[N-])[C@@H](CO)O2)c(=O)[nH]c1=O | nt | 4% | nt | nt | nt | nt
C[C@H](CO)N1C[C@H](C)[C@H](CN(C)S(=O)(=O)c2cccs2)Oc2ncc(-c3cc4ccccc4o3)cc2C1=O | 15µM* | nt | 23µM* | -31% | 5% | -4
O=C(Nc1cccc(-c2nnc(-c3ccco3)o2)c1)C(c1ccccc1)c1ccccc1 | 16µM* | 2% | ? | -8% | 1% | -21
O=C(Nc1nc(-c2ccc(Cl)s2)cs1)c1ccncc1 | 9.2µM* | 3% | 9.2µM* | -15% | ? | -15
N#Cc1ccccc1Sc1ccccc1N | -1% | 2% | -1% | -20% | -6% | -9
Cc1ccccc1NC(=O)C(C)Sc1nnc(CN2CCCC2)n1Cc1ccccc1 (stereo not given) | 16µM* | nt | ? | -6% | 1% | -22
CCN(Cc1ccccc1)S(=O)(=O)c1ccc(C(=O)N(CCCN(C)C)c2nc3cc(OC)ccc3s2)cc1 | 23µM* | -1%[0.505 µM] | ? | 22µM* | ? | -100*
CCCCC/C=C\C[C@@H]1O[C@H]1/C=C/C(O)C/C=C\CCCC(=O)O (stereo not given in full) | nt | 4% | nt | nt | nt | nt
Cc1ccc(S(=O)(=O)N2CCN(c3ccc([N+](=O)[O-])cn3)CC2)cc1 | 0% | -3% | 13% | -7% | 1% | 2
SMILES | TDP1 cell noCPT | TDP1 block | DT40 TDP1 CPT | HepG2 tox | TGFb inhibitor | IL-1B inflam inh
O=C(Oc1ccc(Br)cc1C(=S)N1CCOCC1)c1ccc([N+](=O)[O-])cc1[N+](=O)[O-] | ? | 7% | 21µM* | -25% | -11% | -92*
O=C(N/N=C(\Cc1ncc[nH]1)c1ccccc1)c1ccncc1 | 4.6µM* | 8% | 4.6µM* | -9% | -17% | 59
CCOC(=O)[C@]12CCCC=C1N(CCC1=CCCCC1)C(=O)[C@H](CC(=O)NCCC(C)C)C2 | 12µM* | nt | 15µM* | nt | nt | -20
Cc1cc(C)c2cccnc2c1O | 1.1µM* | nt | 1.3µM* | -56% | 3.2µM* | nt
CSc1nc(N)nc2c1ncn2C1OC(CO)C(O)C1O (stereo not given) | -18% | nt | -11% | -5% | -3% | 9
Cc1cccc(-c2nc3c(cnn3-c3ccccc3)c(=O)n2-c2ccc(Cl)cc2)c1 | 15µM* | 5%[12.3 µM] | ? | -12% | ? | nt
CC(C)Cn1[nH]c2c3c(ccc2c1=O)C(=O)c1ccccc1C3=O | 16µM* | 8% | 23µM* | -27% | ? | -7
Oc1ccccc1-c1nc(-c2cccs2)c(-c2cccs2)[nH]1 | ? | 5% | ? | -64% | ? | nt
O=C(Nc1cccc(Cl)c1)c1cc(-c2ccc3c(c2)OCCO3)on1 | 12µM* | nt | ? | -42% | -5% | nt
O=C(Nc1cccc(-c2cnc3ccccc3n2)c1)c1cccc(NC(=O)c2ccco2)c1 | 15µM* | -6% | 6.5µM* | -44% | -32% | 60
CSc1ccc(CN2CCC(N3CCC(C(=O)NC4CC4)CC3)CC2)cc1 | 8.2µM* | nt | 21µM* | -44% | -10% | -28
CC(NC(=O)c1ccccc1)C(=O)N/N=C/c1cccc([N+](=O)[O-])c1 (stereo not given) | -10% | 2% | 1% | -3% | 2% | -2
COc1cc2ccccc2cc1C(=O)OCC(=O)Nc1ccc(Br)cc1 | ? | nt | 7.9µM* | -6% | -1% | nt
CC1=NN(C(N)=S)C(=O)C1N=Nc1ccccc1Cl (stereo not given) | 2.9µM* | nt | 5.8µM* | -26% | ? | -7

Bioassay records from PubChem.
